Data reported in PubChem BioAssay AID1159580 (chemical genetic matrix, 2015).
In all, about 5,500 compounds went through this assay and about 2,000 (36%) were called active. Another 18% or so got no clear call; they are omitted. No stated cut-off is given here; in the data, active means normalized growth mostly below about 0.91 (no sharp cut-off); inconclusive means no clear call, values can overlap the other calls; inactive means mostly above about 0.92. The list shows a part of the results.

Test: chemical genetic growth profiling, strain panel (AID 1159580);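 further: tested at 20 µM; growth read once vehicle control cultures reached saturation at 30 °C; 1 = growth at the plate median or of vehicle wells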
Settings: growth OD

Measured: normalized growth

CC(=O)Nc1nnc(S(N)(=O)=O)s1
inactive: S. cerevisiae deletion strains, locus YKL009W, strain mrt4, stronger effect = lower value 1.03 | S. cerevisiae deletion strains, locus YKL068W, stronger effect = lower value 1 | S. cerevisiae deletion strains, locus YKL085W, strain MDH1 (second series), stronger effect = lower value 1.01 | S. cerevisiae deletion strains, locus YKL085W, strain MDH1, stronger effect = lower value 1.01 | S. cerevisiae deletion strains, locus YKL160W, strain elf1, stronger effect = lower value 1 | S. cerevisiae deletion strains, locus YKR026C, strain gcn3, stronger effect = lower value 1 | S. cerevisiae deletion strains, locus YKR091W, strain srl3, stronger effect = lower value 1.01 | S. cerevisiae deletion strains, locus YLL001W, strain dnm1, stronger effect = lower value 1.01 | S. cerevisiae deletion strains, locus YLL026W, stronger effect = lower value 1.01 | S. cerevisiae deletion strains, locus YLL041C, strain sdh2, stronger effect = lower value 1.01 | S. cerevisiae deletion strains, locus YLR027C, strain aat2, stronger effect = lower value 1.01 | S. cerevisiae deletion strains, locus YLR102C, strain apc9, stronger effect = lower value 0.99 | S. cerevisiae deletion strains, locus YLR113W, strain HOG1, stronger effect = lower value 0.982 | S. cerevisiae deletion strains, locus YLR221C, strain rsa3, stronger effect = lower value 0.986 | S. cerevisiae deletion strains, locus YLR258W, strain gsy2, stronger effect = lower value 1.01 | S. cerevisiae deletion strains, locus YLR262C, strain YPT6 (second series), stronger effect = lower value 1.04 | S. cerevisiae deletion strains, locus YLR268W, strain sec22, stronger effect = lower value 0.895 | S. cerevisiae deletion strains, locus YLR320W, strain mms22, stronger effect = lower value 0.99 | S. cerevisiae deletion strains, locus YLR342W, strain FKS1, stronger effect = lower value 1.02 | S. cerevisiae deletion strains, locus YLR357W, strain rsc2, stronger effect = lower value 1 | S. cerevisiae deletion strains, locus YLR370C, strain arc18, stronger effect = lower value 0.996 | S. cerevisiae deletion strains, locus YLR371W, strain rom2, stronger effect = lower value 0.945 | S. cerevisiae deletion strains, locus YLR384C, strain iki3, stronger effect = lower value 1 | S. cerevisiae deletion strains, locus YML032C, strain rad52, stronger effect = lower value 1.01 | S. cerevisiae deletion strains, locus YML120C, strain ndi1, stronger effect = lower value 1.02 | S. cerevisiae deletion strains, locus YML124C, strain tub3, stronger effect = lower value 1.01 | S. cerevisiae deletion strains, locus YMR058W, strain fet3, stronger effect = lower value 1.02 | S. cerevisiae deletion strains, locus YMR078C, strain ctf18, stronger effect = lower value 0.994 | S. cerevisiae deletion strains, locus YMR125W, strain sto1, stronger effect = lower value 0.989 | S. cerevisiae deletion strains, locus YMR129W, stronger effect = lower value 1.02 | S. cerevisiae deletion strains, locus YMR205C, strain PFK2, stronger effect = lower value 1.01 | S. cerevisiae deletion strains, locus YMR223W, strain ubp8, stronger effect = lower value 0.904 | S. cerevisiae deletion strains, locus YMR231W, strain pep5, stronger effect = lower value 0.993 | S. cerevisiae deletion strains, locus YNL071W, strain lat1, stronger effect = lower value 1.01 | S. cerevisiae deletion strains, locus YNL128W, strain TEP1, stronger effect = lower value 1 | S. cerevisiae deletion strains, locus YNL175C, strain NOP13, stronger effect = lower value 1.03 | S. cerevisiae deletion strains, locus YNL183C, strain NPR1, stronger effect = lower value 0.959 | S. cerevisiae deletion strains, locus YNL197C, strain WHI3, stronger effect = lower value 1 | S. cerevisiae deletion strains, locus YNL209W, strain ssb2, stronger effect = lower value 1.01 | S. cerevisiae deletion strains, locus YNL224C, strain SQS1, stronger effect = lower value 0.996 | S. cerevisiae deletion strains, locus YNL248C, strain rpa49, stronger effect = lower value 0.971 | S. cerevisiae deletion strains, locus YNL250W, strain rad50, stronger effect = lower value 1.01 | S. cerevisiae deletion strains, locus YNL271C, strain bni1, stronger effect = lower value 1.01 | S. cerevisiae deletion strains, locus YNL298W, strain CLA4, stronger effect = lower value 1 | S. cerevisiae deletion strains, locus YNL322C, strain KRE1 (second series), stronger effect = lower value 1.01 | S. cerevisiae deletion strains, locus YNR049C, strain mso1, stronger effect = lower value 1.02 | S. cerevisiae deletion strains, locus YNR052C, strain pop2, stronger effect = lower value 0.995 | S. cerevisiae deletion strains, locus YOL012C, strain htz1 0.275 | S. cerevisiae deletion strains, locus YOL147C, strain pex11, stronger effect = lower value 1.01 | S. cerevisiae deletion strains, locus YOR001W, strain rrp6, stronger effect = lower value 1.02 | S. cerevisiae deletion strains, locus YOR070C, strain gyp1, stronger effect = lower value 1 | S. cerevisiae deletion strains, locus YOR080W, strain dia2, stronger effect = lower value 1.01 | S. cerevisiae deletion strains, locus YOR083W, strain WHI5 (second series), stronger effect = lower value 1.02 | S. cerevisiae deletion strains, locus YOR083W, strain WHI5, stronger effect = lower value 0.993 | S. cerevisiae deletion strains, locus YOR106W, strain vam3, stronger effect = lower value 1.02 | S. cerevisiae deletion strains, locus YOR136W, strain idh2, stronger effect = lower value 0.979 | S. cerevisiae deletion strains, locus YOR144C, strain elg1, stronger effect = lower value 1.01 | S. cerevisiae deletion strains, locus YOR184W, strain ser1, stronger effect = lower value 0.885 | S. cerevisiae deletion strains, locus YOR231W, strain MKK1, stronger effect = lower value 0.987 | S. cerevisiae deletion strains, locus YOR265W, strain rbl2, stronger effect = lower value 1.01 | S. cerevisiae deletion strains, locus YOR270C, strain vph1, stronger effect = lower value 1 | S. cerevisiae deletion strains, locus YOR290C, strain snf2, stronger effect = lower value 1 | S. cerevisiae deletion strains, locus YOR316C, strain cot1, stronger effect = lower value 0.982 | S. cerevisiae deletion strains, locus YPL051W, strain arl3, stronger effect = lower value 1 | S. cerevisiae deletion strains, locus YPL078C, strain atp4, stronger effect = lower value 1.02 | S. cerevisiae deletion strains, locus YPL106C, strain sse1, stronger effect = lower value 0.998 | S. cerevisiae deletion strains, locus YPL240C, strain hsp82, stronger effect = lower value 1 | S. cerevisiae deletion strains, locus YPL256C, strain CLN2, stronger effect = lower value 0.992 | S. cerevisiae deletion strains, locus YPR119W, strain clb2, stronger effect = lower value 1.01 | S. cerevisiae deletion strains, locus YPR141C, strain kar3, stronger effect = lower value 1.01 | S. cerevisiae deletion strains, locus YPR163C, strain tif3, stronger effect = lower value 0.987 | S. cerevisiae deletion strains, locus YPR167C, strain met16, stronger effect = lower value 0.964
active: S. cerevisiae deletion strains, locus YKL190W, strain CNB1, stronger effect = lower value 0.569 | S. cerevisiae deletion strains, locus YKR001C, strain vps1, stronger effect = lower value 0.884 | S. cerevisiae deletion strains, locus YLR039C, strain RIC1, stronger effect = lower value 0.423 | S. cerevisiae deletion strains, locus YLR058C, strain SHM2, stronger effect = lower value 0.837 | S. cerevisiae deletion strains, locus YLR262C, strain YPT6, stronger effect = lower value 0.321 | S. cerevisiae deletion strains, locus YLR330W, strain CHS5, stronger effect = lower value 0.557 | S. cerevisiae deletion strains, locus YLR342W, strain FKS1 (second series), stronger effect = lower value 0.496 | S. cerevisiae deletion strains, locus YLR418C, strain cdc73, stronger effect = lower value 0.637 | S. cerevisiae deletion strains, locus YML016C, strain PPZ1, stronger effect = lower value 0.412 | S. cerevisiae deletion strains, locus YMR263W, strain SAP30, stronger effect = lower value 0.809 | S. cerevisiae deletion strains, locus YMR307W, strain GAS1, stronger effect = lower value 0.439 | S. cerevisiae deletion strains, locus YNL067W, strain RPL9B, stronger effect = lower value 0.755 | S. cerevisiae deletion strains, locus YNL233W, strain BNI4, stronger effect = lower value 0.792 | S. cerevisiae deletion strains, locus YNL307C, strain MCK1, stronger effect = lower value 0.846 | S. cerevisiae deletion strains, locus YNL322C, strain KRE1, stronger effect = lower value 0.592 | S. cerevisiae deletion strains, locus YOL006C, strain TOP1, stronger effect = lower value 0.141 | S. cerevisiae deletion strains, locus YOR061W, strain CKA2, stronger effect = lower value 0.702 | S. cerevisiae deletion strains, locus YOR069W, strain VPS5, stronger effect = lower value 0.826 | S. cerevisiae deletion strains, locus YPL241C, strain CIN2, stronger effect = lower value 0.645 | S. cerevisiae deletion strains, strain wtn01, stronger effect = lower value 0.874 | S. cerevisiae strains, strain wild type, stronger effect = lower value 0.533
